Data: the supplement of paper PMC9446081
Out of some 39,000 compounds screened, about 220 (0.56%) showed activity. Only a selection was taken, and actives are over-represented in it overall.
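Note: Wild-type cells incubated without shaking, value is the mean of two biological replicates.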

Each compound was assayed on Escherichia coli K-12 BW25113 (assay: relative growth (OD600 normalised to plate interquartile mean) (fraction); higher = less growth inhibition, active = 0.2 or less). Details: 50 µM; LB; incubation time: overnight (16-24 h).
In the case of `CCCN(C)C[C@@H]1OCCCC[C@@H](C)Oc2ccc(NC(=O)Nc3ccc4c(c3)OCO4)cc2C(=O)N([C@H](C)CO)C[C@H]1C`, the relative growth is reported as 1.03 (inactive). With `CC=CC1=C(C(=O)O)N2C(=O)C(NC(=O)C(N)c3ccc(O)cc3)C2SC1` (stereo not drawn) the relative growth was 1.08 (inactive). `CCOC(=O)CCn1cc(F)c(=O)[nH]c1=O` was tested, and the relative growth was 0.986 (inactive). With `Cl.NC1CCN(c2c(F)cc3c(=O)c(C(=O)O)cn(C4CC4)c3c2Cl)C1` (stereo not drawn) the relative growth was 0.0438 (active). With `CC(=O)N1CCN(C(=O)C(=O)NC[C@H](c2ccc(N(C)C)cc2)N2CCOCC2)CC1` the relative growth was 0.989 (inactive). In the case of `CN(C)c1ccc(O)c2c1C[C@H]1C[C@H]3[C@H](N(C)C)C(=O)C(C(N)=O)=C(O)[C@@]3(O)C(=O)[C@H]1C2=O`, the relative growth is reported as 0.184 (active). With `C[C@H]1CCCCO[C@H](CN(C)S(=O)(=O)c2cn(C)cn2)[C@@H](C)CN([C@@H](C)CO)C(=O)c2cc(NS(=O)(=O)c3cn(C)cn3)ccc2O1` the relative growth was 0.995 (inactive). `C=CC1=C(C(=O)O)N2C(=O)[C@@H](NC(=O)/C(=N/O)c3csc(N)n3)[C@H]2SC1` was tested, and the relative growth was 0.0336 (active). `CO[C@@H]1CN(C)C(=O)c2cc(NC(=O)c3ccc(F)cc3)ccc2OC[C@@H](C)N(C(=O)CN(C)C)C[C@H]1C` was tested, and the relative growth was 0.988 (inactive). With `CCc1cn([C@H]2C[C@@H](O)[C@@H](CO)O2)c(=O)[nH]c1=O` the relative growth was 0.827 (inactive). In the case of `C[C@@H]1CN([C@@H](C)CO)C(=O)Cc2cc(NC(=O)Cc3ccccc3)ccc2O[C@@H]1CN(C)Cc1ccc(Oc2ccccc2)cc1`, the relative growth is reported as 0.987 (inactive). In the case of `COC1C=COC2(C)Oc3c(C)c(O)c4c(O)c(c5c(nc6cc(C)ccn65)c4c3C2=O)NC(=O)C(C)=CC=CC(C)C(O)C(C)C(O)C(C)C(OC(C)=O)C1C` (stereo not drawn), the relative growth is reported as 0.0499 (active). In the case of `COCC(=O)Nc1ccc2c(c1)C(=O)N(C)C[C@@H](OC)[C@H](C)CN(Cc1ccccc1C(=O)O)[C@H](C)CO2`, the relative growth is reported as 1.02 (inactive). With `C[C@H](CO)N1C[C@H](C)[C@H](CN(C)C(=O)Nc2ccc(C(F)(F)F)cc2)Oc2ccc(NS(=O)(=O)c3ccc(F)cc3)cc2C1=O` the relative growth was 0.994 (inactive). With `C[C@H](NC(=O)C[C@H]1C=C[C@@H](NC(=O)CN2CCOCC2)[C@H](CO)O1)c1ccccc1` the relative growth was 1 (inactive). `CN1CCN(c2c(F)cc3c(=O)c(C(=O)O)cn(CCF)c3c2F)CC1` was tested, and the relative growth was 0.0442 (active). In the case of `CON=C(C(=O)NC1C(=O)N2C(C(=O)[O-])=C(COC(C)=O)CSC12)c1csc(N)n1.[Na+]` (stereo not drawn), the relative growth is reported as 0.0428 (active). `COc1cccc(OCc2ccc(Cn3nc(NC(=O)NCc4ccccc4OC)c4ccccc43)cc2)c1` was tested, and the relative growth was 1.03 (inactive). With `COc1ccc(S(=O)(=O)N(C)C[C@@H]2OCCCC[C@@H](C)Oc3ccc(NC(=O)CCC(F)(F)F)cc3C(=O)N([C@H](C)CO)C[C@@H]2C)cc1` the relative growth was 1.01 (inactive). `COc1cc(CN)cc(OC)c1OC` was tested, and the relative growth was 1 (inactive). `Cc1ccc(S(=O)(=O)N(C)C[C@H]2Oc3cc(C#Cc4ccncc4)ccc3S(=O)(=O)N([C@@H](C)CO)C[C@H]2C)cc1` was tested, and the relative growth was 1.04 (inactive). `CCn1cc(C(=O)O)c(=O)c2cc(F)c(N3CCN(C(=S)Nc4cc(C(F)(F)F)ccc4Cl)CC3)cc21` was tested, and the relative growth was 0.0858 (active). For `COC(=O)N/N=C/c1c[n+]([O-])c2ccccc2[n+]1[O-]`, the relative growth was 0.0462 (active). For `CCNC(=O)c1csc(N)n1`, the relative growth was 0.971 (inactive). `CN[C@H]1CN(c2ccc3c(=O)c(C(=O)O)cn(-c4nccs4)c3n2)C[C@@H]1OC` was tested, and the relative growth was 0.0372 (active). `CC[C@H](C)C[C@H](C)CCCCCCCCC(=O)N[C@H]1C[C@@H](O)[C@@H](NCCN)NC(=O)[C@@H]2[C@@H](O)CCN2C(=O)[C@H]([C@H](O)CCN)NC(=O)[C@H]([C@H](O)[C@@H](O)c2ccc(O)cc2)NC(=O)[C@@H]2C[C@@H](O)CN2C(=O)[C@H]([C@@H](C)O)NC1=O` was tested, and the relative growth was 0.173 (active). With `COc1ccc(C2=C(NC(=O)c3ccc(OC)cc3-c3cccc(OC)c3)C(=O)c3ccccc3C2=O)cc1` the relative growth was 1.01 (inactive). For `Oc1c(Br)cc(Br)c2cccnc12`, the relative growth was 0.379 (inactive). With `NS(=O)(=O)c1ccc(O)c([N+](=O)[O-])c1` the relative growth was 0.992 (inactive). `CCC(=O)O[C@H]1[C@H](O[C@@H]2[C@@H](C)[C@H](O[C@H]3C[C@@](C)(OC)[C@@H](O)[C@H](C)O3)[C@@H](C)C(=O)O[C@H](CC)[C@@](C)(O)[C@H](O)[C@@H](C)C(=O)[C@H](C)C[C@@]2(C)O)O[C@H](C)C[C@@H]1N(C)C` was tested, and the relative growth was 0.947 (inactive). For `COc1ccc(S(=O)(=O)N(C)C[C@H]2OCCCC[C@H](C)Oc3ccc(NS(=O)(=O)c4cn(C)cn4)cc3C(=O)N([C@@H](C)CO)C[C@@H]2C)cc1`, the relative growth was 1 (inactive). For `C[C@@H]1CN([C@@H](C)CO)C(=O)c2cc(NC(=O)Nc3ccc(F)cc3)ccc2O[C@@H](C)CCCCO[C@@H]1CN(C)Cc1ccncc1`, the relative growth was 0.93 (inactive). In the case of `COc1ccc(S(=O)(=O)Nc2ccc3c(c2)C(=O)N([C@H](C)CO)C[C@@H](C)[C@@H](CN(C)C(=O)Nc2c(C)noc2C)O3)cc1`, the relative growth is reported as 1 (inactive). With `Cc1ccc(S(=O)(=O)Nc2ccc3c(c2)C(=O)N([C@@H](C)CO)C[C@@H](C)[C@H](CN(C)C(=O)CCC(F)(F)F)OCCCC[C@H](C)O3)cc1` the relative growth was 0.979 (inactive). `Cc1nnc(SCC2=C(C(=O)O)N3C(=O)[C@@H](NC(=O)Cn4cnnn4)[C@H]3SC2)s1` was tested, and the relative growth was 0.0386 (active). `Cc1noc(C)c1NC(=O)N(C)C[C@@H]1Oc2c(NC(=O)c3ccncc3)cccc2C(=O)N([C@H](C)CO)C[C@@H]1C` was tested, and the relative growth was 1 (inactive). With `CC(C)NC(=O)Nc1ccc2c(c1)C(=O)N([C@@H](C)CO)C[C@H](C)[C@H](CN(C)CC1CCCCC1)OCCCC[C@H](C)O2` the relative growth was 1.01 (inactive). With `C[C@H]1CN([C@@H](C)CO)C(=O)c2c(c3ccccc3n2C)-c2ccccc2CO[C@@H]1CN(C)Cc1cccc(F)c1` the relative growth was 0.962 (inactive). For `C[C@@H]1CCCCO[C@@H](CN(C)C(=O)C2CCCCC2)[C@H](C)CN([C@@H](C)CO)C(=O)c2cc(NS(=O)(=O)c3ccccc3)ccc2O1`, the relative growth was 1.02 (inactive). `O=C(OC(C(F)(F)F)C(F)(F)F)N1CCN(Cc2ccc(C(F)(F)F)cc2N2CCCC2)CC1` was tested, and the relative growth was 0.994 (inactive). With `CCN1CCN(c2ccc(Nc3cc(N(C)C(=O)Nc4c(Cl)c(OC)cc(OC)c4Cl)ncn3)cc2)CC1` the relative growth was 0.975 (inactive). `C[C@@H]1CN([C@@H](C)CO)C(=O)c2cc(NC(=O)Nc3ccc(C(F)(F)F)cc3)ccc2O[C@@H]1CN(C)S(=O)(=O)c1ccc(Cl)cc1` was tested, and the relative growth was 1.04 (inactive). With `CNC(=O)CN1CCOC[C@@]2(C1)CN(C(=O)c1ccn[nH]1)CCO2` the relative growth was 0.952 (inactive). For `Cc1noc(C)c1S(=O)(=O)Nc1ccc2c(c1)C(=O)N([C@@H](C)CO)C[C@H](C)[C@H](CN(C)CC1CC1)O2`, the relative growth was 0.999 (inactive). With `CCCN(C)C[C@@H]1OCCCC[C@@H](C)Oc2ccc(NC(=O)Nc3ccccc3)cc2C(=O)N([C@H](C)CO)C[C@@H]1C` the relative growth was 1.01 (inactive). `CNC[C@H]1Oc2cc(C#CCN(C)C)ccc2S(=O)(=O)N([C@H](C)CO)C[C@@H]1C` was tested, and the relative growth was 1.02 (inactive). In the case of `NC(C(=O)NC1C(=O)N2C(C(=O)O)=C(Cl)CSC12)c1ccccc1` (stereo not drawn), the relative growth is reported as 0.0491 (active). For `CC1=C(C)C(=O)C(CCCCCCCCCC[P+](c2ccccc2)(c2ccccc2)c2ccccc2)=CC1=O`, the relative growth was 0.308 (inactive). In the case of `CC(C)CC#Cc1cnc2c(c1)C(=O)N([C@@H](C)CO)C[C@@H](C)[C@H](CN(C)C(=O)CCN1CCCCC1)O2`, the relative growth is reported as 0.987 (inactive). In the case of `Cn1nnnc1SCC1=C(C(=O)[O-])N2C(=O)C(NC(=O)C(O)c3ccccc3)C2SC1.[Na+]` (stereo not drawn), the relative growth is reported as 0.0463 (active). In the case of `COC1(NC(=O)C(C(=O)[O-])c2ccc(O)cc2)C(=O)N2C(C(=O)[O-])=C(CSc3nnnn3C)COC21.[Na+].[Na+]` (stereo not drawn), the relative growth is reported as 0.0483 (active). With `N[C@@H](C(=O)N[C@@H]1C(=O)N2C(C(=O)O)=C(Cl)CC[C@H]12)c1ccccc1` the relative growth was 0.0311 (active). With `CCOC(=O)OC(C)OC(=O)C1N2C(=O)C(NC(=O)C(N)c3ccccc3)C2SC1(C)C.Cl` (stereo not drawn) the relative growth was 0.0511 (active). `CCOC(=O)c1c[nH]c(CC(C)=O)nc1=O` was tested, and the relative growth was 0.999 (inactive). With `C[C@@H]1CN([C@@H](C)CO)C(=O)c2cc(NC(=O)Nc3ccc(C(F)(F)F)cc3)ccc2O[C@H]1CN(C)C(=O)Nc1cccc2ccccc12` the relative growth was 1.01 (inactive). With `CC1=C(C(=O)O)N2C(=O)[C@@H](NC(=O)[C@H](N)c3ccccc3)[C@H]2SC1` the relative growth was 1.03 (inactive). With `C[C@@H]1CCCCO[C@H](CN(C)C(=O)Nc2ccc(F)cc2)[C@@H](C)CN([C@H](C)CO)C(=O)c2cc(NC(=O)c3ccccc3)ccc2O1` the relative growth was 1.04 (inactive). With `Cc1nn(C)cc1NC(=O)C[C@@H]1CC[C@@H]2[C@H](COc3ccc(NC(=O)C4CCOCC4)cc3C(=O)N2C)O1` the relative growth was 0.986 (inactive).
